In the library only some 6.7% were active in any assay of this set; here they are far more common.
Pf Dd2 growth = inhibitors of Plasmodium falciparum Dd2 growth; P. falciparum Dd2 growth, SYBR Green, 72 h; stronger effect = lower value; activity change, % at 10 µM; hit rate 2.3% among 94,000; AID 1159554; in the data active means activity change below about -80%; inconclusive means no clear call, values can overlap the other calls
T cruzi growth-1 = T. cruzi proliferation inhibition; AID 624255; T. cruzi beta-gal in NIH3T3, GalScreen luminescence, 90 h; inhibition, % at 8.34 µM; hit rate 5.9% among 77,000;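 active means mean inhibition above about 93%, with at least 55% of replicates each passing it, limit read from the data, passing the limit was not always enough; inconclusive means only one of those two conditions holds; inactive means neither condition holds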
C diff HTS = blocks growth of Clostridium difficile; Clostridium difficile clinical isolate growth, OD600, 24 h; stronger effect = lower value; growth activity, negative = inhibition, % at 16 µg/mL (by protocol); hit rate 0.25% among 86,000; AID 1259249;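 active means mean growth activity at or below -80% and every replicate also at or below -80%; inconclusive means mean at or below -80% but some replicate above -80%; inactive means mean growth activity above -80%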;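 further: 0% = DMSO wells and -100% = levofloxacin 16 µg/mL wells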
T cruzi growth-2 = inhibitors of T. cruzi proliferation. shares compounds with T cruzi growth-1. T. cruzi beta-gal in NIH3T3, GalScreen luminescence, 90 h. hit rate 72% among 5,600. inhibition, % at 8.35 µM;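 active means mean replicate inhibition above about 95% and at least 55% of replicates individually reaching it, limit read from the data; inconclusive means only one of the two criteria is met; inactive means neither criterion is met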
T cruzi growth-3 = blocks T. cruzi growth in NIH3T3 host cells; T. cruzi beta-gal in NIH3T3, GalScreen luminescence, 90 h; hit rate 21% among 5,600; AID 651740; inhibition, % at 2.09 µM; shares compounds with T cruzi growth-1;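 active means mean inhibition above about 95%, with at least 55% of replicates also reaching it, limit read from the data; inconclusive means meets just one of the two conditions; inactive means meets neither condition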;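 further: plate controls were neutral control median for no effect and positive control median for full effect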
3T3 cytotox = cytotoxicity in mouse NIH/3T3 fibroblasts; AID 651742; shares compounds with T cruzi growth-1; cytotoxicity (signal decrease), % at 8.35 µM; NIH/3T3 viability, CellTiter-Glo ATP luminescence, 90 h; hit rate 14% among 5,600;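 active means mean signal decrease across replicates above about 35% based on untreated-well scatter, with enough replicates individually passing, limit read from the data; inconclusive means no rule stated though some were filed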;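 further: 0% = median of neutral control wells and 100% = median of positive control wells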
NIH3T3 tox 2 = NIH/3T3 (mouse) viability loss; hit rate 56% among 5,600; NIH/3T3 viability, CellTiter-Glo ATP luminescence, 90 h; AID 651744; shares compounds with T cruzi growth-1; inhibition, % at 24.9 µM;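 active means mean loss of cell viability signal at or above a set limit, and enough replicates individually reaching it; inconclusive means meets only the mean limit or only the replicate share; inactive means meets neither condition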;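 further: 0% = median of neutral control wells and 100% = median of positive control wells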
* hit, by the source's call; ? = inconclusive; . = no result given; ! = a repeat was not active.

SMILES	Pf Dd2 growth	T cruzi growth-1	C diff HTS	T cruzi growth-2	T cruzi growth-3	3T3 cytotox	NIH3T3 tox 2
N#Cc1cccc(-c2ccc([C@H]3[C@H](CO)N4CCCCN(C(=O)Cc5ccccc5)C[C@@H]34)cc2)c1	7	102*	3	90	59	28	42*
COc1ccc(C#Cc2ccc([C@@H]3[C@H]4CN(C(=O)Cc5cccnc5)CCCCN4[C@H]3CO)cc2)cc1	-26	99*	-8	104*	78	22	106*
COc1cccc(-c2ccc3n(c2=O)C[C@@H]2[C@@H](CO)[C@H](C(=O)O)[C@H]3N2Cc2ccccc2F)c1	.	64	.	.	.	.	.
C/C=C/c1ccc(C2[C@@H]3CN(C(=O)C4CCC4)C[C@H]2N3)cc1 (some centres not stated)	-50	.	-5	.	.	.	.
O=C(Cc1ccccc1)N1CCCCN2[C@H](C1)[C@@H](c1ccc(-c3ccccc3)cc1)[C@@H]2CO	-26	-2	50	.	.	.	.
CCCN1[C@@H]2Cn3c(ccc(-c4ccccc4)c3=O)[C@H]1[C@@H](C(=O)OC)[C@@H]2CO	12	-20	-3	.	.	.	.
CC=Cc1ccc2n(c1=O)C[C@@H]1[C@@H](CO)[C@H](C(=O)OC)[C@H]2N1CC1CCOCC1 (mixture of isomers)	.	50	-10	.	.	.	.
C/C=C/c1ccc([C@H]2[C@H](CO)N3CCCCN(C(=O)Cc4cccnc4)C[C@@H]23)cc1	37	88	-2	.	.	.	.
COc1ccc(C#Cc2ccc([C@H]3[C@@H](CO)N4CCCCN(C(=O)Cc5cccnc5)C[C@H]34)cc2)cc1	-62	115*	-4	102*	85	46*	103*
C/C=C/c1ccc(C2[C@@H]3CN(Cc4cccc(F)c4)C[C@H]2N3)cc1 (some centres not stated)	-88*!	.	70	.	.	.	.
CCCNC(=O)[C@H]1[C@H](CO)[C@H]2Cn3c(cccc3=O)[C@H]2N1C	.	7	-3	.	.	.	.
COc1ccc(C#Cc2ccc([C@H]3[C@@H](CO)N4CCCCN(C(=O)Cc5ccncc5)C[C@@H]34)cc2)cc1	-45	108*	2	105*	69	41*	64*
C/C=C/c1ccc(C2[C@@H]3CN(Cc4ccccn4)C[C@H]2N3)cc1 (some centres not stated)	-13	.	1	.	.	.	.
C/C=C/c1ccc(C2[C@@H]3CN(Cc4cccnc4)C[C@H]2N3)cc1 (some centres not stated)	-84*!	.	0	.	.	.	.
O=C(Cc1cccnc1)N1CCCCN2[C@@H](CO)[C@H](c3ccc(C#CC4(O)CCCC4)cc3)[C@@H]2C1	19	41	-5	.	.	.	.
N#Cc1cccc(-c2ccc([C@@H]3[C@H](CO)N4CCCCN(C(=O)Cc5cccnc5)C[C@@H]34)cc2)c1	-13	83	2	.	.	.	.
COC(=O)[C@H]1[C@H](CO)[C@H]2Cn3c(ccc(-c4ccccc4F)c3=O)[C@@H]1N2C(=O)C1CC1	27	-18	-5	.	.	.	.
COc1cccc(-c2ccc3n(c2=O)C[C@H]2[C@H](CO)[C@@H](C(=O)O)[C@@H]3N2Cc2ccccc2F)c1	.	-37	.	.	.	.	.
COC(=O)C[C@@H]1CC[C@H]2NC[C@@H](O)COC[C@@H]2O1	4	61	5	.	.	.	.
COc1ccc(-c2ccc([C@@H]3[C@H](CO)N4CCCCN(C(=O)Cc5ccncc5)C[C@@H]34)cc2)cc1	-15	99*	-4	98*	62	1	29*
COC(=O)[C@H]1[C@H](CO)[C@H]2Cn3c(ccc(/C=C/c4ccccc4)c3=O)[C@@H]1N2Cc1ccccc1F	.	-11	-3	.	.	.	.
O=C(Cc1cccnc1)N1CCCCN2[C@H](CO)[C@@H](c3ccc(C#CC4(O)CCCC4)cc3)[C@@H]2C1	34	9	1	.	.	.	.
COc1ccc(-c2ccc([C@H]3[C@@H](CO)N4CCCCN(C(=O)Cc5ccncc5)C[C@H]34)cc2)cc1	-4	88	-5	.	.	.	.
N#Cc1cccc(-c2ccc([C@H]3[C@H](CO)N4CCCCN(C(=O)Cc5cccnc5)C[C@@H]34)cc2)c1	-7	109*	0	103*	57	17	55*
Cc1ccc(OC(=O)N(C)C[C@@H]2OCc3ccccc3-c3c(n(C)c4ccccc34)C(=O)N([C@@H](C)CO)C[C@@H]2C)cc1	-40	.	1	.	.	.	.
SMILES	Pf Dd2 growth	T cruzi growth-1	C diff HTS	T cruzi growth-2	T cruzi growth-3	3T3 cytotox	NIH3T3 tox 2
Cc1cccc(S(=O)(=O)N2[C@@H]3Cn4c(ccc(-c5cccc(F)c5)c4=O)[C@H]2[C@@H](C(=O)O)[C@@H]3CO)c1	3	-14	0	.	.	.	.
O=C(Cc1ccncc1)N1CCCCN2[C@H](CO)[C@@H](c3ccc(C#CC4(O)CCCC4)cc3)[C@@H]2C1	9	105*	0	1	-7	9	17
COc1ccc(-c2ccc([C@@H]3[C@@H](CO)N4CCCCN(C(=O)Cc5ccccc5)C[C@@H]34)cc2)cc1	3	75	3	.	.	.	.
O=C(Cc1ccccc1)N1CCCCN2[C@@H](CO)[C@H](c3ccc(-c4ccccc4)cc3)[C@@H]2C1	9	100*	58	103*	75	25	102*
COC(=O)[C@@H]1[C@@H](CO)[C@@H]2Cn3c(ccc(-c4ccccc4OC)c3=O)[C@H]1N2Cc1ccccc1	.	-57	-5	.	.	.	.
COc1ccc(-c2ccc([C@@H]3[C@H]4CN(C(=O)Cc5ccccc5)CCCCN4[C@H]3CO)cc2)cc1	-7	79	4	.	.	.	.
O=C(O)[C@H]1[C@H](CO)[C@H]2Cn3c(ccc(-c4cccc(F)c4)c3=O)[C@@H]1N2CCc1ccccc1	-8	10	-3	.	.	.	.
O=C(Cc1cccnc1)N1CCCCN2[C@@H](CO)[C@@H](c3ccc(C#CC4CCCC4)cc3)[C@@H]2C1	-62	105*	3	?	-4	7	102*
COc1ccc(C#Cc2ccc([C@H]3[C@H]4CN(C(=O)Cc5ccncc5)CCCCN4[C@H]3CO)cc2)cc1	-64	107*	0	98*	-82	77*	98*
COc1ccc(-c2ccc([C@@H]3[C@@H](CO)N4CCCCN(C(=O)Cc5ccccc5)C[C@H]34)cc2)cc1	-79	?	1	97*	55	32	105*
COC(=O)[C@H]1[C@H](CO)[C@H]2Cn3c(ccc(-c4ccncc4)c3=O)[C@@H]1N2S(=O)(=O)c1ccccc1F	9	11	-3	.	.	.	.
O=C(Cc1cccnc1)N1CCCCN2[C@@H](CO)[C@@H](c3ccc(/C=C/c4ccccc4)cc3)[C@@H]2C1	-47	108*	22	97*	68	7	106*
CCCNC(=O)[C@H]1[C@H](CO)[C@H]2Cn3c(cccc3=O)[C@@H]1N2CCC	18	62	-1	.	.	.	.

Screening data as filed in PubChem.
